“And” between values parts separate entries of the source, which are not always exact repeats. Identical values can stand only once. Inconclusive results are not listed. The source made the active and inactive calls. Calls follow the shape of the dose curve; as a rule, active = well fitted curve in the direction sought with a large enough effect; inconclusive = small, poorly fitted or top-dose-only effect, or another doubt; inactive = no such curve, though single readings can be large; an effect the other way counts as inactive or inconclusive.
What was measured:
[1] = target: Cellular tumor antigen p53 (Homo sapiens) (UniProt P04637); test: Primary qHTS for small molecule compounds that upregulate eGFP-tagged delta133p53alpha (in N-terminal) cells. (AID 2060322); details: NCI-H358 eGFP-delta133p53alpha fluorescence, 24 h; activation: stronger effect = higher value;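 also: series mostly up to about 56 µM; 0% = DMSO vehicle and 100% = reference activator; nearly all actives have a fitted effect of over 75% in size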
Chain of Cellular tumor antigen p53 (Homo sapiens) (P04637 whole entry, looked up): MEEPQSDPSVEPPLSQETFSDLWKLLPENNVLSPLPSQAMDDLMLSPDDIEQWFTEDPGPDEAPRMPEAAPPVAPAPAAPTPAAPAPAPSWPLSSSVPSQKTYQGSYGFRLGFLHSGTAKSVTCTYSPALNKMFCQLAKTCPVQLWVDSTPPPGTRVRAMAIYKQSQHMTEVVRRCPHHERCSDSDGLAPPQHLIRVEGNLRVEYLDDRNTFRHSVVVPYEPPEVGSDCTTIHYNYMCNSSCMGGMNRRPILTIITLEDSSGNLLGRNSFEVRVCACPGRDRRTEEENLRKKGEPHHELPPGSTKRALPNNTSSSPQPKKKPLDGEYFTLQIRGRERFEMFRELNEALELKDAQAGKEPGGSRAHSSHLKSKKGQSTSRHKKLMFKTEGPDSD
In short: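 NCI-H358 cells pre-induced 24 h with 10 ng/ml doxycycline to express N-terminal eGFP-delta133p53alpha, then dosed 24 h at 37C without doxycycline; fixed, Hoechst-stained, GFP intensity by laser scanning cytometry, normalized to DMSO (0%) and 57.5 uM 5-azacytidine (100%).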

[2] = target: Aldehyde dehydrogenase, mitochondrial (Homo sapiens) (UniProt P05091); test: qHTS for Inhibitors of the Aldehyde Dehydrogenase Family (ALDH2) Primary screen (AID 2061308);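 also: plate controls were vehicle for no effect and reference inhibitor for full effect; nearly all actives have a fitted effect of over 55% in size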
[3] = target: Retinaldehyde dehydrogenase 3 (Homo sapiens) (UniProt P47895); test: qHTS for Inhibitors of the Aldehyde Dehydrogenase Family (ALDH1A3) Primary screen (AID 2061315);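 also: plate controls were DMSO vehicle for no effect and reference inhibitor for full effect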

COc1c(OC2OC(CO)C(O)C(O)C2O)ccc(O)c1C(=O)OCc1ccccc1O[C@@H]1O[C@H](CO)[C@@H](O)[C@H](O)[C@H]1O (some centres not stated)
inactive: activation [1] 3.82% | Potency [2] | Potency [3]

CC(O)C1NC(=O)C2CCCN2C1=O (configuration not stated)
inactive: activation [1] -25.2% | Potency [2] | Potency [3]

C[C@@H]1O[C@@H](O[C@H]2[C@H](O)[C@@H](O)[C@H](OC[C@H]3O[C@@H](OC(=O)[C@]45CCC(C)(C)C[C@H]4C4=CCC6[C@@]7(C)CC[C@H](O[C@@H]8OC[C@H](O)[C@H](O[C@@H]9O[C@H](CO)[C@@H](O)[C@H](O)[C@H]9O)[C@H]8O)[C@@](C)(CO)C7CC[C@@]6(C)[C@]4(C)CC5)[C@H](O)[C@@H](O)[C@@H]3O)O[C@@H]2CO)[C@H](O)[C@H](O)[C@H]1O (some centres not stated)
inactive: activation [1] -10.7% | activity change, negative = inhibition [2] 1.57% [at 11.2 µM] | activity change, negative = inhibition [3] 14.6% [at 11.2 µM]

COc1ccc([C@@]2(O)c3c(ccc(CC=C(C)C)c3O)NC(=O)[C@@H]2OC)cc1
inactive: activation [1] -19.1% | Potency [2] | Potency [3]

CC(=O)NC[C@H]1CN(c2ccc(N3CCN(C(=O)CO)CC3)c(F)c2)C(=O)O1
inactive: activation [1] 11.6% | Potency [2] | Potency [3]

CC/C=C\[C@H](O)[C@H](O)C1=C(C)C(=O)[C@]2(O1)C(=O)N[C@@](OC)(C(=O)c1ccccc1)[C@@H]2O
inactive: activation [1] -6.87% | Potency [2] | Potency [3]

CC(C)(C)NC(=O)[C@@H](c1cccnc1)N(C(=O)c1ccco1)c1ccc(C(C)(C)C)cc1
inactive: activation [1] 5% | Potency [2] | Potency [3]

COc1cc(C(C)=O)ccc1O[C@@H]1O[C@H](CO[C@@H]2O[C@@H](C)[C@H](O)[C@@H](O)[C@H]2O)[C@@H](O)[C@H](O)[C@H]1O
inactive: activation [1] -13% | Potency [2] | Potency [3]

CC1C(=O)CC2C3CCC(C(=O)O)C12CC3(C)CO (configuration not stated)
inactive: activation [1] 9.92% | Potency [2] | Potency [3]

C/C=C/C=C/C=C/C(=O)N(C)C(C(=O)NC(C)C(=O)N1CCCC1C(N)=O)C(C)C (configuration not stated)
inactive: activation [1] 17.6% | Potency [2] | Potency [3]

CN(C)CCn1cc(S(=O)(=O)c2cccc(F)c2)c2cccnc21
inactive: activation [1] -7.16% | Potency [2] | Potency [3]

O=C1NC(Cc2c[nH]c3ccccc23)C(=O)NC1Cc1c[nH]c2ccccc12 (configuration not stated)
inactive: activation [1] 14.5% | Potency [2] | Potency [3]

CC(=C\C(C)O)/C=C(\C)C(=O)CC1CC(CC(N)=O)CC(=O)O1 (configuration not stated)
inactive: activation [1] -16.8% | Potency [2] | Potency [3]

C=CC1(C)C=C2C(=O)CC3C(C)(C)CCCC3(C(=O)O)C2(O)CC1 (configuration not stated)
inactive: activation [1] -15.3% | Potency [2] | Potency [3]

O=C(c1ccc(OC(F)F)c(C#Cc2ccccn2)c1)N1Cc2cccnc2C1
inactive: activation [1] 4.77% | Potency [2] | Potency [3]

C[C@@]12C[C@]3(O)O[C@H](O1)[C@]1(COC(=O)c4ccccc4)[C@H]3C[C@@]12O[C@@H]1O[C@H](COC(=O)c2ccccc2)[C@@H](O)[C@H](O)[C@H]1O
inactive: activation [1] -5.34% | Potency [2] | Potency [3]

COC(=O)C1=CO[C@@H](O[C@@H]2O[C@H](CO)[C@@H](O)[C@H](O)[C@H]2O)[C@@H]2[C@@H](C(=O)O)CC[C@H]12
inactive: activation [1] -5.34% | Potency [2] | Potency [3]

N#C[C@@H]1C[C@H](F)CN1C(=O)CNC1[C@H]2CN(C(=O)c3ccc(F)cc3)C[C@@H]12 (some centres not stated)
inactive: activation [1] -1% | Potency [2] | Potency [3]

CC(=O)NC(Cc1ccccc1)C(=O)O (configuration not stated)
inactive: activation [1] 1.67% and 0% | Potency [2] | Potency [3]

CC1(C)[C@@H](O)CC[C@]2(C)[C@H]3CC=C4[C@@H]5C[C@](C)(C(=O)O)CC[C@]5(C)CC[C@@]4(C)[C@]3(C)CC[C@@H]12
inactive: activation [1] 7% | Potency [2] | Potency [3]

CC1(C)CC2C(C1)C(C)(O)C13CC1(COC3=O)C2O (configuration not stated)
inactive: activation [1] 8.93% | Potency [2] | Potency [3]

CC(C)c1nc(N(C)S(C)(=O)=O)nc(-c2ccc(F)cc2)c1/C=C/[C@@H](O)C[C@@H](O)CC(=O)O
inactive: activation [1] -19% | Potency [2] | Potency [3]

C1CCN2CC3C[C@@H](CN4CCCC[C@@H]34)[C@H]2C1
inactive: activation [1] -23.2% | Potency [2] | Potency [3]

COC1C=C(C)C(O)(CO)C2(C)CCCC(C)(C)C12 (configuration not stated)
inactive: activation [1] 13% | Potency [2] | Potency [3]
